The entries come from a sample that favours hits as a whole.
RE007 growth inh – less growth of the S. pombe RE007 Vpr strain; S. pombe RE007 Vpr strain, BacTiter-Glo ATP luminescence, 24 h; Potency, µM (highest dose often 92.2 µM), inactives show at the top dose activity change, negative = less growth, most hits filed as inhibitors; hit rate 0.21% among 360,000; active = well fitted falling curve with a large enough effect; inconclusive = small, poorly fitted or top-dose-only effect; inactive = no such curve, though single readings can be large or run the other way; note: potency is the fitted concentration of half-maximal effect; % is set by controls: 0 for no effect and ±100 for the full control effect; nearly all actives have a fitted effect of over 50% in size
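Fission yeast strain RE007, carrying one chromosomally integrated HIV-1 vpr copy, was seeded at OD 0.01 in PMG+AL medium with 23 nL pinned compound. After 24 h at 30 °C and 99% humidity, viability was read by BacTiter-Glo luminescence.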
FBPA Giardia inh – blocks Giardia fructose-bisphosphate aldolase activity | A8B2U2 | purified Giardia FBPA | Potency, µM (doses to about 59.6 µM), inactives show at the highest dose activity, negative = inhibition, usual class: inhibitors | hit rate 0.71% among 290,000; note: potency is the fitted concentration of half-maximal effect; % is set by controls: 0 for no effect and ±100 for the full control effect; nearly all actives have a fitted effect of over 55% in size
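Giardia FBPA (40 nM reagent) was preincubated 10 min at RT with compound (up to 57.5 uM final), then substrate plus GAPDH/TPI/NAD/arsenate coupling system with diaphorase/resazurin was added; resorufin fluorescence (525/598 nm) was read after 20 min.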
CHX counter – counter-screen hit for Shiga toxin inhibitors, cycloheximide. max response, %. cell reporter, cycloheximide protein synthesis inhibition counterscreen. hit rate 12% among 300,000; in the data active = max response mostly above about 13%, no sharp cut-off; inactive = mostly below about 14%; note: read at 38.3 µM for the half of the compounds with a filed dose; 0% is about no effect
LmPK inh – inhibitors of Leishmania mexicana pyruvate kinase | Q27686 | purified LmPK, Kinase-Glo ATP luminescence, 1 h | Potency, µM (series often up to 57.5 µM), for inactives: at the highest dose activity change, negative = inhibition, actives largely listed as inhibitors | hit rate 0.37% among 290,000 | AID 1721; note: potency is the fitted concentration of half-maximal effect; % is set by controls: 0 for no effect and ±100 for the full control effect
Target sequence (Q27686 whole entry, looked up): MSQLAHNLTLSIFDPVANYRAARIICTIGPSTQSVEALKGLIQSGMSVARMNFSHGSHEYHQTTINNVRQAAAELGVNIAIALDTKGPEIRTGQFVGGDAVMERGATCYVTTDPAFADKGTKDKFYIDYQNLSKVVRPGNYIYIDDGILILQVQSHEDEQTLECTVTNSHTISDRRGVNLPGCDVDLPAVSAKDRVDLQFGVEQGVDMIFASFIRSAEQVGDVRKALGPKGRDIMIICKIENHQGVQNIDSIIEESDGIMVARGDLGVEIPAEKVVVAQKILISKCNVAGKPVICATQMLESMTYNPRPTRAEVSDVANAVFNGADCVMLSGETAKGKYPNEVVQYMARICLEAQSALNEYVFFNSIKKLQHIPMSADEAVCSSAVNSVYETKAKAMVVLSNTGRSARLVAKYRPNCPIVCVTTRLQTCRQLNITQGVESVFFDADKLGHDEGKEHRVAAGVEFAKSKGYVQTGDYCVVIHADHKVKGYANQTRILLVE
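qHTS format; LmPK 0.1 nM; substrates PEP 0.5 mM and ADP 0.1 mM. One-hour room-temperature incubation, then coupled luciferase luminescence; 0.5 nM enzyme wells mark activation.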
Shiga toxin inh – inhibitors of Shiga toxin in Vero cells; Vero cells, Shiga toxin protein synthesis inhibition reporter; inhibition, % at 38.7 µM; hit rate 9.2% among 290,000; in the data active = inhibition mostly above about 28%, no sharp cut-off; inactive = mostly below about 43%; note: 0% is about no effect
TbPYK inhibitor – T. brucei pyruvate kinase inhibition. hit rate 0.12% among 410,000. Q57TT1. TbPYK enzyme, Kinase-Glo Plus ATP luminescence, 45 min. Potency, µM (series often up to 76.8 µM), without a hit: at the top dose activity, negative = inhibition, actives largely listed as inhibitors; note: potency is the fitted concentration of half-maximal effect; % is set by controls: 0 for no effect and ±100 for the full control effect; nearly all actives have a fitted effect of over 50% in size
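Luminescent Kinase-Glo Plus end-point after 45 min room-temperature reaction of T. brucei pyruvate kinase started with 130 uM ADP (final). Buffer TEA 50 mM pH 7.2 with KCl, MgCl2, BSA, Tween-20; titration-based qHTS with fitted concentration-effect curves.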
An asterisk follows results filed as active; [ ] = another dose, or the depositor's remark. Unless noted, calls come from the whole dose curve; as a rule, active = well fitted curve in the direction sought with a large enough effect; inconclusive = small, poorly fitted or top-dose-only effect, or another doubt; inactive = no such curve, though single readings can be large; an effect the other way counts as inactive or inconclusive.

Results for O=C(CSc1ccccc1)Nc1ccncc1 ?
RE007 growth inh: -15.4%; FBPA Giardia inh: 1.2%; CHX counter: 12.1*; LmPK inh: -3.5%; Shiga toxin inh: 28.0; TbPYK inhibitor: -2.9%

Results for O=C(NC(=S)Nc1ccccc1CO)C1CCCCC1 ?
RE007 growth inh: 0.4%; TbPYK inhibitor: -3.1%

How did COc1ccccc1-n1c(CNC(=O)c2cccc([N+](=O)[O-])c2C)n[nH]c1=S do in these assays?
RE007 growth inh: 9.4%; FBPA Giardia inh: -17.0%; CHX counter: -1.6; LmPK inh: 1.1%; Shiga toxin inh: -3.9; TbPYK inhibitor: 7.94µM*

Results for COC(=O)c1ccc(NC(=O)c2cccc(OC)c2)cc1 ?
RE007 growth inh: inconclusive; FBPA Giardia inh: -16.6%; CHX counter: 56.5*; LmPK inh: inconclusive; Shiga toxin inh: 91.3*; TbPYK inhibitor: inconclusive

What do the screens show for `Cc1ccccc1OCC(=O)N(Cc1ccc(N(C)C)cc1)CC1CCCO1` (stereo unspecified)?
TbPYK inhibitor: 0.0%

What do the screens show for `CCOc1cc(-c2noc(-c3cccnc3)n2)ccc1OC`?
RE007 growth inh: 9.4%; FBPA Giardia inh: 6.3%; CHX counter: 1.1; LmPK inh: -0.9%; Shiga toxin inh: -8.0; TbPYK inhibitor: 4.9%

How did CC1CCc2c(sc3nc(CSc4n[nH]c(N)n4)[nH]c(=O)c23)C1 (stereo unspecified) do in these assays?
RE007 growth inh: 4.2%; FBPA Giardia inh: 7.7%; CHX counter: 13.1; LmPK inh: -4.5%; Shiga toxin inh: 37.2*; TbPYK inhibitor: -18.0%

What do the screens show for `CCc1sc(C(=O)NCc2ccccc2)cc1C`?
RE007 growth inh: 14.8%; FBPA Giardia inh: -2.9%; CHX counter: 8.9; LmPK inh: 6.2%; Shiga toxin inh: 35.3; TbPYK inhibitor: -0.3%

What do the screens show for `Cc1ccc(C(=O)OCc2nc3ccccc3s2)o1`?
RE007 growth inh: -19.0%; TbPYK inhibitor: 1.1%

Results for Cc1csc(NC(=O)c2cc(C)nc3ccccc23)n1 ?
RE007 growth inh: -1.9%; FBPA Giardia inh: -6.5%; CHX counter: -2.2; LmPK inh: 6.5%; Shiga toxin inh: -6.7; TbPYK inhibitor: -0.3%

How did Cc1ccc(-n2c(N)c(C(=O)N3CCN(C)CC3)sc2=S)cc1 do in these assays?
RE007 growth inh: -18.1%; FBPA Giardia inh: 9.98µM*; CHX counter: -3.5; LmPK inh: -3.4%; Shiga toxin inh: -7.4; TbPYK inhibitor: inconclusive

What do the screens show for `COc1cccc(OC)c1C(=O)Nc1nnc(-c2ccc(F)cc2)s1`?
RE007 growth inh: -20.5%; FBPA Giardia inh: -4.4%; CHX counter: 10.4*; LmPK inh: 0.6%; Shiga toxin inh: 29.7*; TbPYK inhibitor: -2.2%

Results for CC(=O)Nc1ccc(N=C(C2=C(O)c3ccccc3C2=O)c2ccccc2)cc1 ?
RE007 growth inh: 31.1%; FBPA Giardia inh: -8.7%; CHX counter: 44.0*; LmPK inh: 1.2%; Shiga toxin inh: 63.3*; TbPYK inhibitor: 6.1%

What do the screens show for `Cc1ccc(C2=CSC3=NNC4(CCCCC4)NN23)cc1`?
RE007 growth inh: -3.0%; FBPA Giardia inh: -5.1%; CHX counter: 52.9*; LmPK inh: -2.5%; Shiga toxin inh: 88.1*; TbPYK inhibitor: -1.5%

How did COc1ccc(N2C(=S)N(C(=O)c3ccccc3)C(=Nc3ccccc3)C2=Nc2ccccc2)cc1 do in these assays?
RE007 growth inh: inconclusive; TbPYK inhibitor: -25.3%

How did COc1ccc(S(=O)(=O)/N=C2/NC(=O)/C(=C/c3ccco3)S2)cc1 do in these assays?
RE007 growth inh: -7.9%; FBPA Giardia inh: 10.4%; CHX counter: -2.6; LmPK inh: 9.6%; Shiga toxin inh: 8.7; TbPYK inhibitor: -3.2%

How did CCOC(=O)c1sc(NCCNc2nc(C)c(C(=O)OCC)s2)nc1C do in these assays?
RE007 growth inh: 11.2%; FBPA Giardia inh: 2.6%; CHX counter: -2.9; LmPK inh: 3.4%; Shiga toxin inh: 8.2; TbPYK inhibitor: 1.6%

What do the screens show for `CCOc1ccc(NC(=O)Cn2c(=O)n(Cc3ccco3)c(=O)c3ccc(C(=O)NC4CCCC4)cc32)cc1`?
TbPYK inhibitor: 0.8%

What do the screens show for `Cc1nc(-c2ccccn2)sc1C(=O)Nc1ccc(F)cc1F`?
RE007 growth inh: -8.4%; FBPA Giardia inh: -1.2%; CHX counter: 30.6*; LmPK inh: 4.6%; Shiga toxin inh: 59.0*; TbPYK inhibitor: 3.4%

What do the screens show for `COc1cc(OC)cc(C(=O)NCC(=O)OCC(=O)c2cc(C)n(Cc3ccco3)c2C)c1`?
RE007 growth inh: 1.6%; FBPA Giardia inh: 4.9%; CHX counter: -1.4; LmPK inh: 1.9%; Shiga toxin inh: 23.6; TbPYK inhibitor: 9.3%

Results for COc1ccc(NC(=O)Nc2cnccn2)cc1OC ?
RE007 growth inh: 2.2%; FBPA Giardia inh: -7.3%; CHX counter: 6.4; LmPK inh: -3.0%; Shiga toxin inh: 9.2; TbPYK inhibitor: -9.6%

Results for O=C(O)CN1C(=O)/C(=C/c2ccc(-c3cccc(Cl)c3)o2)SC1=S ?
CHX counter: -4.0; Shiga toxin inh: -5.5

What do the screens show for `O=C(O)c1ccc(S(=O)(=O)c2ccc3c(c2)C(=O)N(NC(=O)c2cccnc2)C3=O)cc1`?
RE007 growth inh: 7.2%; FBPA Giardia inh: inconclusive; CHX counter: 23.6*; LmPK inh: 1.7%; Shiga toxin inh: 17.2; TbPYK inhibitor: -6.7%

What do the screens show for `CCc1ccc(CNC(=O)c2cnc3sc(N4CCCC4)nn3c2=O)cc1`?
TbPYK inhibitor: 3.5%

What do the screens show for `CCN1C(=O)/C(=C/C=C2/SCCN2C)SC1=S`?
RE007 growth inh: 20.1%; FBPA Giardia inh: -7.9%; CHX counter: 58.9*; LmPK inh: -17.8%; Shiga toxin inh: 78.0*; TbPYK inhibitor: -8.2%

Results for c1ccc(SCc2nc3ccccc3[nH]2)nc1 ?
RE007 growth inh: -5.4%; FBPA Giardia inh: -9.5%; CHX counter: 26.0*; LmPK inh: -2.1%; Shiga toxin inh: 59.8*; TbPYK inhibitor: 4.8%

Results for C/C(=N\NC1=N[C@H]2CS(=O)(=O)C[C@H]2S1)c1ccccc1 ?
RE007 growth inh: -0.1%; FBPA Giardia inh: -14.1%; CHX counter: -0.7; LmPK inh: -4.1%; Shiga toxin inh: -5.1; TbPYK inhibitor: -15.1%

Screens as filed in PubChem.
